Screens (PubChem BioAssay)
hNpr1 antagonist = Natriuretic polypeptide receptor (hNpr1) antagonism - Primary qHTS. AID 1347048, 2019. Potency, µM (titrated, usually from 46.3 µM), for inactives: top-dose activity change, negative = inhibition, hits mostly inhibitors. 76,000 compounds, 1.6% hits. HEK293 hNpr1 GloSensor cGMP, ANP-stimulated luminescence; calls by dose curve; also: nearly all actives have a fitted effect of over 60% in size
Target sequence (P16066 whole entry, looked up): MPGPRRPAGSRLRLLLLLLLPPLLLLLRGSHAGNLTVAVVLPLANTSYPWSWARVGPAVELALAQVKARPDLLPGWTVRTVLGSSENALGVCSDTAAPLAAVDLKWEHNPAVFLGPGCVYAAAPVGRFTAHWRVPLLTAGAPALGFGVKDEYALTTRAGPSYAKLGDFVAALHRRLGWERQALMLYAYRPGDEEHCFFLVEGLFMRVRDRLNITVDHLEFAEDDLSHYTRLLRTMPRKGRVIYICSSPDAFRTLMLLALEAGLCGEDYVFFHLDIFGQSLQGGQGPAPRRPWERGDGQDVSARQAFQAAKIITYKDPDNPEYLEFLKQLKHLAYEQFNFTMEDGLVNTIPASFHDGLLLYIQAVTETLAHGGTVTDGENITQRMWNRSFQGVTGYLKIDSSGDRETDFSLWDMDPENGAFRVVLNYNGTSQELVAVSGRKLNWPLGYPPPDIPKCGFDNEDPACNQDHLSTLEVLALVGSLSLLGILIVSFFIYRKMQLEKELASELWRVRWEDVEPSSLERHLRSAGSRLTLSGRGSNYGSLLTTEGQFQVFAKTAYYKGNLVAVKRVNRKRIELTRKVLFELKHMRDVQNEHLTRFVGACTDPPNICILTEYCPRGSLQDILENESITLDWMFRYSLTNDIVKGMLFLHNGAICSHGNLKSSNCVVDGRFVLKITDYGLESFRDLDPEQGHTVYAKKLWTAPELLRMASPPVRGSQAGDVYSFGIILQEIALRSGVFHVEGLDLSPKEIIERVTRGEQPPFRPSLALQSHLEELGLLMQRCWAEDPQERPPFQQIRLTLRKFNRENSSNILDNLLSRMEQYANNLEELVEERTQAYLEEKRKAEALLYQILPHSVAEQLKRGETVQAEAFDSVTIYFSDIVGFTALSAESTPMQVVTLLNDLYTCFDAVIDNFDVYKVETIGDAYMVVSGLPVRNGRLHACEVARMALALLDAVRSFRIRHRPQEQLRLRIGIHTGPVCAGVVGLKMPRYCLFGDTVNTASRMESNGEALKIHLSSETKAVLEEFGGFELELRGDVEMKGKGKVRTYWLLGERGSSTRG
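HEK293 cells stably expressing human Npr1 and cGMP GloSensor pGS-40F, loaded 2 h with 2% GloSensor reagent, given compound 30 min at room temperature. Luminescence read before and 20 min after 0.1 nM hNppA.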
GPT2 inh = Primary qHTS assay for inhibitors of Glutamate pyruvate transaminase 2 (GPT2); Alanine aminotransferase 2 (Homo sapiens), Q8TD30; Recombinant GPT2, coupled pyruvate oxidase/HRP Amplex Red fluorescence; Potency, µM (doses to about 57.7 µM), for the others: at the highest dose activity change, negative = inhibition, hits mostly inhibitors; 100,000 compounds, 0.25% hits; AID 1671188, 2021; also: nearly all actives have a fitted effect of over 60% in size
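GPT2 10ng/uL, a-KG 250uM, L-Ala 2mM, HEPES pH7.5 + 0.0001% Tween; 30 min RT. Then Amplex mix (PO/HRP/ThPP), 30 min RT dark, fluorescence. AOA 50uM used as positive control.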
Luciferase inh = Firefly luciferase inhibition profiling of diverse chemical library using quantitative high-throughput screening; Luciferin 4-monooxygenase (Photinus pyralis), P08659; 76,000 compounds, 2.5% hits; purified P. pyralis luciferase, luminescence, biochemical; Potency, µM (doses to about 115 µM), usual class: inhibitors; also: nearly all actives have a fitted effect of over 65% in size
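Luminescence read by CCD imager after adding enzyme (10nM final) to wells holding compound, titrated in qHTS. Substrates 10uM each D-luciferin and ATP; buffer 50mM Tris acetate pH 7.5, 10mM Mg acetate, Tween-20, BSA.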
3T3 cytotox = Cytotoxic Profiling in NIH 3T3 Cell Line of Diverse Libraries Using Quantitative High-Throughput Screening | NIH 3T3 viability, CellTiter-Glo ATP luminescence, 48-72 h | Potency, µM (highest dose often 96.7 µM), without a hit: at the highest dose activity change, negative = cytotoxicity, hits mostly inhibitors | 94,000 compounds, 4.3% hits | AID 1345082, 2018; also: nearly all actives have a fitted effect of over 55% in size
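Viability of NIH 3T3 cells after 48 or 72 hr compound treatment at 37 °C was assessed by CellTiter-Glo, with luminescence imaged following a 10 min room-temperature step.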
HEK293 tox = Cytotoxic Profiling in HEK 293 Cell Line of Diverse Libraries Using Quantitative High-Throughput Screening. HEK 293 viability, ATP luminescence (CellTiter-Glo), 48-72 h. Potency, µM (top dose mostly 115 µM), without a hit: at the top dose activity change, negative = cytotoxicity, actives largely listed as inhibitors. 94,000 compounds, 6.6% hits. AID 1345083, 2018; also: nearly all actives have a fitted effect of over 60% in size
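250 HEK 293 cells/well; compound by pintool; incubated 48 or 72 hr at 37 degree Celsius; CellTiter-Glo added, 10 min RT, luminescence imaged.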
Numbers without * were called inactive; i = inactive; u = inconclusive; x = not tested or not shown; [ ] = remark or other dose. A selection: hits, their analogues and other compounds. The true share with any hit is near 10%. Unless noted, calls follow the shape of the dose curve; as a rule, active = well fitted curve in the direction sought with a large enough effect; inconclusive = small, poorly fitted or top-dose-only effect, or another doubt; inactive = no such curve, though single readings can be large; an effect the other way counts as inactive or inconclusive. % is scaled to controls: 0 for no effect and ±100 for the full control effect; potency is read from the fitted curve at half-maximal effect.

SMILES	hNpr1 antagonist	GPT2 inh	Luciferase inh	3T3 cytotox	HEK293 tox
Cc1cccc(-c2ccc(CN)cc2)c1	x	-4.8%[88.5 µM]	x	31.6µM*	63.1µM*
O=C(Nc1ccncn1)[C@@H]1C[C@@H](c2ccc(F)cc2)N(Cc2ccccc2)C1	-18.1%[70.6 µM]	-27.3%[88.5 µM]	i	79.4µM*	100µM*
O=C1COc2ccc(NCc3cccs3)nc2CN1Cc1ccc(C(F)(F)F)cc1	u	-7.8%[88.5 µM]	i	79.4µM*	79.4µM*
O=C(C1CCCC1)N1CCC(C(=O)N2CCC(c3nc4ncccc4[nH]3)CC2)CC1	x	-4.3%	x	-2.4%	i
O=C(NCCn1cccc1-c1nc(-c2ccc3c(c2)OCO3)no1)c1ccc(F)cc1	u	i	u	u	u
O=C([C@@H]1CCCN1c1nccc(Nc2ccccc2Cl)n1)N1CCN(Cc2ccccc2)CC1	x	-4.7%	x	44.7µM*	u
Cc1nnn2c(C(=O)N(C)C)cccc12	28.8%[70.6 µM]	1.2%[88.5 µM]	i	-0.9%[174 µM]	3.6%[230 µM]
O=C(NCc1cccc(C(F)(F)F)c1)C1CCc2nnc(-c3cccc(C(F)(F)F)c3)n21 (configuration not stated)	x	-0.9%	x	-24.7%	u
Cc1ccc(OCC(=O)N2CCC(CC(=O)N(C)Cc3ccccc3)C2)cc1 (configuration not stated)	x	i	x	u	u
COc1ccc(CN2C=C(C(=O)OCc3noc(-c4ccc(C)c(C)c4)n3)C(C)=NS2(=O)=O)cc1	u	i	i	-25.5%	u
C1CC(Cc2noc(C3CCOCC3)n2)CN1 (configuration not stated)	4.3%	-0.5%	i	u	79.4µM*
COC(=O)c1ccc2nc(C[C@@H]3C[C@@H](C(C)C)[C@H](CNC4CCCCC4)C=C3C)[nH]c2c1	-9.2%	-4.7%	i	17.8µM*	u
O=C(C1CCCC1)N1CC2(CCCN(Cc3cccnc3)C2)Cc2ccccc21 (configuration not stated)	x	i	x	u	u
C[S+](=O)([O-])c1ccc(-c2nnc3ccc(C(=O)NCc4ccccc4)cn23)cc1	x	-9.6%	x	-24.0%	-6.0%
COc1ccc(-c2noc(CC3CCN(C(=O)Cc4ccsc4)CC3)n2)cc1	u	i	i	u	44.7µM*
COc1ccc(/C=C/c2ccc3c(c2)C(=O)N2CC[C@H](NC(=O)c4cnccn4)[C@H]2C(=O)N3)cc1	-0.9%	3.5%	7.94µM*	-4.2%	-5.6%
CS(=O)(=O)NC1CCN(c2ccc3nnc(C4CC4)n3n2)CC1	x	x	x	-13.7%	i
NC(=O)Cc1c[nH]c2ncc(-c3ccccc3F)cc12	-12.6%[70.6 µM]	u	i	u	-27.8%[230 µM]
CC(C)(C)OCC1CN(CCc2ccccc2)[S+](=O)([O-])c2cccnc2O1 (configuration not stated)	x	x	x	-32.2%	u
O=C(c1ccc2[nH]ccc2c1)N1CCCN(c2cc(-c3ccc(F)cc3)[nH]n2)CC1	u	u	i	-12.6%	u
COc1ccc(CN[C@H]2C[C@@H](Cc3cc(CN(C)c4ccccc4)on3)C2(C)C)cc1	-30.0%[70.6 µM]	0.4%[88.5 µM]	i	u	28.2µM*
COc1ccccc1-c1cc2c(ccn2C)c(C(=O)NCC2CCN(C)C(=O)C2)n1 (configuration not stated)	3.0%[70.6 µM]	i	i	79.4µM*	-15.1%[172 µM]
O=C1c2cnc(-c3ccccc3)nc2OCCN1c1cccc(C(F)(F)F)c1	u	-15.2%[88.5 µM]	u	u	u
Cc1ccc(C)c(S(=O)(=O)N2CCCN(C)c3ccccc32)c1	-4.6%	-0.8%	i	u	u
N#Cc1cccnc1-c1ccc(C(=O)N2CCC(NC(=O)c3ccc(Cl)nc3)CC2)cc1	x	3.8%	x	u	u
SMILES	hNpr1 antagonist	GPT2 inh	Luciferase inh	3T3 cytotox	HEK293 tox
C=CCO[C@@H]1CCN2C(=O)c3cc(-c4cc(Cl)ccc4OC)ccc3NC(=O)[C@H]12	-15.7%[70.6 µM]	-3.1%[88.5 µM]	i	100µM*	63.1µM*
COC(=O)[C@@H]1Cc2c([nH]c3ccccc23)[C@H]2C[C@@H](NCCCn3ccnc3)C[C@@H](c3ccc(Cl)c(F)c3)N21	0.3%	1.1%	i	25.1µM*	28.2µM*
COCCCn1c(C)cnc1C1CCN(Cc2ccc(F)cc2F)C1 (configuration not stated)	1.6%	i	i	-26.7%	-26.3%
CN1C[C@@H](NC(=O)c2ccccc2)C[C@H]1c1nc(-c2ccc3c(c2)OCO3)no1	-5.3%[70.6 µM]	1.4%[88.5 µM]	i	u	79.4µM*
C[C@H](C(=O)N1CCOCC1)C1CC[C@@]2(C)Cc3sc(CS(=O)(=O)C(C)(C)C)nc3[C@@H](C)[C@@H]2[C@H]1O (some centres not stated)	-2.7%	u	i	-22.9%	-25.9%
COc1cccc(-c2ccc(S(=O)(=O)N3CCSCC3)cc2)n1	-4.8%	-25.7%	i	u	44.7µM*
COCCNc1cc(-c2ccc(F)cc2)nc2c(C)noc12	-1.7%[70.6 µM]	-4.6%[88.5 µM]	i	u	-22.6%[172 µM]
COc1cccc(-c2cccc(C(=O)N3CCCC3C(=O)N3CCN(C)CC3)c2)c1 (configuration not stated)	x	x	x	-17.2%	-20.5%
CC(NC(=O)c1ccc(Cn2ccn3nc4c(c3c2=O)CCCC4)cc1)c1ccccc1 (configuration not stated)	-14.9%	i	i	u	u
Cc1ccc(C(=O)NCCn2cccc2-c2nc(-c3ccc4c(c3)OCO4)no2)cc1C	-22.8%	2.7%	11.2µM*	u	u
Cc1cc(C)c(S(=O)(=O)N2CCCC(Cn3cc(CO)nn3)C2)c(C)c1 (configuration not stated)	11.7%	-12.1%	i	-27.5%	-22.3%
CCN(CC)C(=O)C[C@@H]1CCNC[C@@H]1Cc1cc(-c2ccc(C(C)(C)C)cc2)on1	6.9%[70.6 µM]	-22.3%[88.5 µM]	i	39.8µM*	39.8µM*
COc1ccc(-c2ccnc(N[C@H]3CO[C@H]4[C@@H]3OC[C@@H]4NC(=O)c3ccc(C)cc3)n2)cc1	-1.7%	2.4%	i	u	u
CN(C)c1nccnc1OC1CCN(C(=O)C2CCOCC2)C1 (configuration not stated)	0.7%	-10.3%	i	i	9.4%
NC(=O)Cc1c[nH]c2ncc(-c3ccc(F)c(Cl)c3)cc12	-12.9%[70.6 µM]	-13.5%[88.5 µM]	i	u	u
CC1(C)[C@H]2CC[C@@H](CNC(=O)c3cccc(Cl)c3)[C@@H]1C2	2.0%[70.6 µM]	-4.8%[88.5 µM]	i	u	79.4µM*
Cn1c([C@H]2CCN(Cc3cnc4ccccc4c3)C2)nc2ccccc21	-6.5%[70.6 µM]	i	i	u	70.8µM*
